Read-out in experiment [1]: NAD(P)H dehydrogenase [quinone] 1 (NQO1), NQO1 (gene 1728)
Briefly: LTEA_HepaRG_NQO1: Life Technologies and Expression Analysis (LTEA) Assay for NAD(P)H dehydrogenase [quinone] 1 (NQO1) using HepaRG (AID 2283526). The conditions noted are these: mRNA level, 48 h; actives raise or lower the signal. The essentials: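 Differentiated human HepaRG cells in serum-free induction medium, dosed in duplicate for 48 h at 8 half-log concentrations up to 100 uM in 0.5% DMSO. NQO1 mRNA by qRT-PCR normalized to ACTB, GAPDH, POLR2A; bidirectional fit versus DMSO baseline.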

Read-out in experiment [2]: Nuclear factor erythroid 2-related factor 2 (Homo sapiens) (UniProt Q16236)
Briefly: LTEA_HepaRG_NFE2L2: Life Technologies and Expression Analysis (LTEA) Assay for Nuclear factor erythroid 2-related factor 2 (NFE2L2) Transcription Factor using HepaRG (AID 2283527). Particulars: mRNA level, 48 h; actives raise or lower the signal. Put shortly:
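Transcript level of NFE2L2 is the read-out, measured by microfluidic TaqMan qRT-PCR and normalized to three housekeeping genes. Human HepaRG cultures received test chemical for 48 h at up to 100 uM in half-log steps. Gain or loss of signal is fitted relative to 0.5% DMSO.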

Read-out in experiment [3]: succinate dehydrogenase complex iron sulfur subunit B (SDHB), SDHB (gene 6390)
Briefly: LTEA_HepaRG_SDHB: Life Technologies and Expression Analysis (LTEA) Assay for succinate dehydrogenase complex iron sulfur subunit B (SDHB) using HepaRG (AID 2283528). The conditions noted are these: mRNA level, 48 h; actives raise or lower the signal. Put shortly: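 HepaRG, 48 h exposure, 8-pt half-log series from 100 uM in 0.5% DMSO, duplicates. Readout: SDHB mRNA by Fluidigm qRT-PCR vs housekeeping genes; bidirectional fit relative to DMSO.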

Read-out in experiment [4]: Signal transducer and activator of transcription 3 (Homo sapiens) (UniProt P40763)
The experiment in a line: LTEA_HepaRG_STAT3: Life Technologies and Expression Analysis (LTEA) Assay for Signal transducer and activator of transcription (STAT3) using HepaRG (AID 2283529). Particulars: mRNA level, 48 h; actives raise or lower the signal. The essentials: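 Read-out is STAT3 mRNA level by qRT-PCR, normalized to three housekeeping genes, in human HepaRG liver cells treated for 48 h. Concentrations ran from 100 uM downward in half-log steps; curves were fitted for gain or loss relative to 0.5% DMSO.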

Read-out in experiment [5]: solute carrier (SLCO1B1), SLCO1B1 (gene 10599)
The experiment in a line: LTEA_HepaRG_SLCO1B1: Life Technologies and Expression Analysis (LTEA) Assay for solute carrier (SLCO1B1) using HepaRG (AID 2283530). The conditions noted are these: mRNA level, 48 h; actives raise or lower the signal. Put shortly:
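SLCO1B1 transcript levels were quantified by TaqMan qRT-PCR using three housekeeping genes for normalization. This followed 48 h chemical exposure (100 uM top, half-log, 8 points, 0.5% DMSO) of HepaRG liver cells, with gain or loss fitted relative to DMSO.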

Read-out in experiment [6]: sulfotransferase 2A1 (SULT2A1), SULT2A1 (gene 6822)
Briefly: LTEA_HepaRG_SULT2A1: Life Technologies and Expression Analysis (LTEA) Assay for sulfotransferase 2A1 (SULT2A1) using HepaRG (AID 2283531). Particulars: mRNA level, 48 h; actives raise or lower the signal. Put shortly:
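Expression change of SULT2A1, by qRT-PCR with three housekeeping-gene normalization, was scored bidirectionally versus DMSO. Cells: differentiated HepaRG, dosed in duplicate for 48 h across 8 points, highest 100 µM, half-log dilution, 0.5% DMSO.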

Read-out in experiment [7]: Transforming Growth Factor (TGFA), TGFA (gene 7039)
The experiment in a line: LTEA_HepaRG_TGFA: Life Technologies and Expression Analysis (LTEA) Assay for Transforming Growth Factor (TGFA) using HepaRG (AID 2283532). Particulars: mRNA level, 48 h; actives raise or lower the signal. The essentials:
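HepaRG (human liver line), 48 h exposure, 8 conc. half-log down from 100 uM, 0.5% DMSO vehicle, duplicates; serum-free induction medium. TGFA mRNA by TaqMan qRT-PCR, ACTB/GAPDH/POLR2A normalization; gain/loss fit vs DMSO.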

Read-out in experiment [8]: Transforming Growth Factor (TGFB1), TGFB1 (gene 7040)
The experiment in a line: LTEA_HepaRG_TGFB1: Life Technologies and Expression Analysis (LTEA) Assay for Transforming Growth Factor (TGFB1) Transporter using HepaRG (AID 2283533). Particulars: mRNA level, 48 h; actives raise or lower the signal. Put shortly: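 TGFB1 transcript measured by qRT-PCR with normalisation to three housekeeping genes (ACTB, GAPDH, POLR2A); human HepaRG line treated in duplicate for 48 hr with an 8-point series topping at 100 uM, 0.5% DMSO vehicle, bidirectionally fitted.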

Read-out in a further experiment: TIMP1, TIMP1 (gene 7076)
Briefly: LTEA_HepaRG_TIMP1: Life Technologies and Expression Analysis (LTEA) Assay for TIMP1 using HepaRG (AID 2283534). Particulars: mRNA level, 48 h; actives raise or lower the signal. The essentials:
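Bidirectional change in TIMP1 transcript versus 0.5% DMSO, measured by TaqMan qRT-PCR with three housekeeping genes for normalization. HepaRG human liver cells dosed 48 h in duplicate, top concentration 100 uM with half-log dilutions.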

Read-out in experiment [9]: Tumor necrosis factor receptor 1 (TNFRSF1A), TNFRSF1A (gene 7132)
The experiment in a line: LTEA_HepaRG_TNFRSF1A: Life Technologies and Expression Analysis (LTEA) Assay for Tumor necrosis factor receptor 1 (TNFRSF1A) using HepaRG (AID 2283535). The conditions noted are these: mRNA level, 48 h; actives raise or lower the signal. The essentials:
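mRNA measured by qRT-PCR (TaqMan, Fluidigm arrays) against ACTB/GAPDH/POLR2A housekeepers after 48 h chemical exposure of HepaRG cells. Top concentration 100 uM, half-log 8-point series, duplicates; vehicle 0.5% DMSO, both fit directions.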

Read-out in experiment [10]: Thyroid Hormone Responsive (THRSP), THRSP (gene 7069)
The experiment in a line: LTEA_HepaRG_THRSP: Life Technologies and Expression Analysis (LTEA) Assay for Thyroid Hormone Responsive (THRSP) using HepaRG (AID 2283536). The conditions noted are these: mRNA level, 48 h; actives raise or lower the signal. The essentials:
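mRNA induction or loss relative to 0.5% DMSO vehicle was fitted bidirectionally across an eight-point curve whose highest exposure was 100 uM. Human HepaRG liver cells received chemicals in duplicate over 48 h before RNA extraction.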

Read-out in experiment [11]: UDP glucuronosyltransferase (UGT1A1), UGT1A1 (gene 54658)
The experiment in a line: LTEA_HepaRG_UGT1A1: Life Technologies and Expression Analysis (LTEA) Assay for UDP glucuronosyltransferase (UGT1A1) using HepaRG (AID 2283538). Particulars: mRNA level, 48 h; actives raise or lower the signal. The essentials:
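HepaRG cells, 0.5% DMSO vehicle, 48 h exposure in serum-free induction medium to 8-point half-log series topping at 100 uM, in duplicate. UGT1A1 mRNA by Fluidigm qRT-PCR, normalized to ACTB/GAPDH/POLR2A; bidirectional fit versus DMSO.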

Read-out in experiment [12]: UDP glucuronosyltransferase (UGT1A6), UGT1A6 (gene 54578)
Briefly: LTEA_HepaRG_UGT1A6: Life Technologies and Expression Analysis (LTEA) Assay for UDP glucuronosyltransferase (UGT1A6) using HepaRG (AID 2283539). Particulars: mRNA level, 48 h; actives raise or lower the signal. Put shortly: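 Expression was quantified by TaqMan qRT-PCR on Fluidigm arrays with ACTB/GAPDH/POLR2A normalization and bidirectional fitting against 0.5% DMSO. HepaRG cells (~100,000/well) were treated in duplicate for 48 h at eight half-log concentrations up to 100 uM in serum-free induction medium.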

Read-out in experiment [13]: X-box binding protein 1 (XBP1), XBP1 (gene 7494)
Briefly: LTEA_HepaRG_XBP1: Life Technologies and Expression Analysis (LTEA) Assay for X-box binding protein 1 (XBP1) using HepaRG (AID 2283540). Particulars: mRNA level, 48 h; actives raise or lower the signal. Put shortly:
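XBP1 transcript by qRT-PCR (housekeeping-normalized: ACTB, GAPDH, POLR2A) after 48 h chemical treatment of HepaRG cells, 8-point half-log series topping at 100 uM, vehicle 0.5% DMSO. Gain and loss of signal fitted relative to DMSO.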

Experiment [14] can be described thus: LTEA_HepaRG_LDH_cytotoxicity: Cytotoxicity Assessment in the Life Technologies and Expression Analysis (LTEA) Assay (AID 2283563; active = hit-call score of the fitted dose curve at least 0.9, where 1 is the maximum;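 for AC50: LDH activity released into spent culture medium as a marker of cell death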). Put shortly:
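LDH release into culture medium read after 48 h chemical treatment of HepaRG cells. Duplicate wells, eight-point half-log series topping at 100 uM, 0.5% DMSO vehicle and baseline.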

The nature of experiment [15]: TOX21_p53_BLA_p2_viability: Viability Assessment in the Tox21 HCT-116 p53 Agonism Beta-lactamase Assay, Phase 2 (AID 2283591; active = hit-call score of the fitted dose curve at least 0.9, where 1 is the maximum;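 note: compound exposure lasted 16 h at 37 °C; actives lower the ATP signal meaning cytotoxicity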). Put shortly: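 Cytotoxicity readout: CellTiter-Glo ATP luminescence, 30 min at room temperature, after the beta-lactamase read. Cells were HCT116 exposed 16 h at 37C to compounds pin-transferred at 217-fold dilution from DMSO stocks.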
The target in experiment [16] is Cellular tumor antigen p53 (Homo sapiens) (UniProt P04637). Briefly: TOX21_p53_BLA_p2_ratio: Tox21 HCT-116 p53 Agonism Beta-lactamase Assay, Ratio, Phase 2 (AID 2283592; active = hit-call score of the fitted dose curve at least 0.9, where 1 is the maximum). Put shortly: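 Gain-of-signal p53 agonism was scored from the beta-lactamase FRET ratio (460/530 nm, 405 nm excitation) in HCT116 cells treated 16 h at 37C, 5% CO2, with DMSO serving as negative control and baseline.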
Sequence of Cellular tumor antigen p53 (Homo sapiens) (P04637 whole entry, looked up): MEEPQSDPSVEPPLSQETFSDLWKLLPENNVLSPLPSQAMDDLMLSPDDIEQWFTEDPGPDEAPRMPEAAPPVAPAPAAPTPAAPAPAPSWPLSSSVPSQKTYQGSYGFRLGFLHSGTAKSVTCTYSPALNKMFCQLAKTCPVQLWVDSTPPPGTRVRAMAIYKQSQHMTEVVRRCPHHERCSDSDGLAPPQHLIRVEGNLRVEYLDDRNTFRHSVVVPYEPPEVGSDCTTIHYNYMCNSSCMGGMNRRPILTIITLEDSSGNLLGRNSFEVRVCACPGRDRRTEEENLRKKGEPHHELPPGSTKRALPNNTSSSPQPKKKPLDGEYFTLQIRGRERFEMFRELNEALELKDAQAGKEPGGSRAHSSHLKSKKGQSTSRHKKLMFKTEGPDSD

The nature of experiment [17]: ATG_XTT_Cytotoxicity: Cytotoxicity Assessment in the Attagene TRANS-FACTORIAL HepG2 Assay (AID 2283584; active = hit-call score of the fitted dose curve at least 0.9, where 1 is the maximum). Put shortly:
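Viability endpoint from XTT after 24 h chemical exposure of reporter-transfected human HepG2 liver cells; signal loss fitted relative to DMSO negative control.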

Results filed as inconclusive are left out. Active and inactive are the calls of the source. Rule for the calls, unless noted: active = hit-call score of the fitted dose curve at least 0.9, where 1 is the maximum; inactive = score below 0.9.

Sequence of Signal transducer and activator of transcription 3 (Homo sapiens) (P40763 whole entry, looked up): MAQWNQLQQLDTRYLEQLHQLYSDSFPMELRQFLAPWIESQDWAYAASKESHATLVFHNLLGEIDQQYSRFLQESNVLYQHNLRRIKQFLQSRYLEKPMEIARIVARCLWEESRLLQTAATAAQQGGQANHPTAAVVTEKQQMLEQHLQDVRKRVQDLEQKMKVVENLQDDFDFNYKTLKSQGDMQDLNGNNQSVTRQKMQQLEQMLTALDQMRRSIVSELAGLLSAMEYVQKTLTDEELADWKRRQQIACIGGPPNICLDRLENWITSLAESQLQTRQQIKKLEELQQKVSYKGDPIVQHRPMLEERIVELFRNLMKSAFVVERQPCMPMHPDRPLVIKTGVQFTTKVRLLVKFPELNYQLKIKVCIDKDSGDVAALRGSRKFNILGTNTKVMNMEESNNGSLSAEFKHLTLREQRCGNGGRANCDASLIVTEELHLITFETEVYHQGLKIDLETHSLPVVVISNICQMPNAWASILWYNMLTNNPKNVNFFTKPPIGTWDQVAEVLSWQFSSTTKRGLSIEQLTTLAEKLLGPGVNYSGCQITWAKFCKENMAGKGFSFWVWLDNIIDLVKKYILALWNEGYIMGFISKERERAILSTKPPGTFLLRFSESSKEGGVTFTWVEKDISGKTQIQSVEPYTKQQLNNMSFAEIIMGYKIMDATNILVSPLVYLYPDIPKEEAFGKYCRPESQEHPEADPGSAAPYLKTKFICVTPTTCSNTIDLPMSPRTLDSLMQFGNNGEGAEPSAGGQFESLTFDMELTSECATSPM
Sequence of Nuclear factor erythroid 2-related factor 2 (Homo sapiens) (Q16236 whole entry, looked up): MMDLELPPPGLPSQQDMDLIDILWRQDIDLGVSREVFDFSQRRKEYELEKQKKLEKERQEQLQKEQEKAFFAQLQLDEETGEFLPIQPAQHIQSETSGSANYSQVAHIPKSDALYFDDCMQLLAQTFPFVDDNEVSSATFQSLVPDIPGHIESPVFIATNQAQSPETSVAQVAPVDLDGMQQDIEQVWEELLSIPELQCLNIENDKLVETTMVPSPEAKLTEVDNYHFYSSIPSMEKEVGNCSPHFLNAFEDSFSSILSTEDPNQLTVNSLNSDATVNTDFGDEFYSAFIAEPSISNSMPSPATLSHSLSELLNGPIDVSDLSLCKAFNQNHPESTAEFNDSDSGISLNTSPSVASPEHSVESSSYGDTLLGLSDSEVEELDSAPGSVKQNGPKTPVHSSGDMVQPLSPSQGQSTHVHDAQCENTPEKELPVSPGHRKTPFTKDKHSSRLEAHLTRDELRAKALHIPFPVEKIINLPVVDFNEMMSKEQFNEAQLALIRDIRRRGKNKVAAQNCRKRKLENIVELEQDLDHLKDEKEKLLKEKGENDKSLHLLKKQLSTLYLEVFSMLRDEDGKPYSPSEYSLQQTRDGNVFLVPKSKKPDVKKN

As to `CC#Cc1cc(C)nc(Nc2ccccc2)n1`, the outcome was “inactive” in [1]; “inactive” in [3]; “inactive” in experiment [7]; “inactive” in experiment [8]; “inactive” with TIMP1, TIMP1 (gene 7076); “inactive” in [9]. Further, the molecule was called inactive in [12], in [13], in experiment [15] and in [16]. The AC50 in experiment [2] is 30.2 µM (active); in [4] it was 6.11 µM (active); in experiment [5], 29.2 µM (active); in [6] it was 5.75 µM (active); in experiment [10] it was 6.1 µM (active); in experiment [11] it was 8.68 µM (active). Also, in experiment [14], the AC50 was 59.9 µM (active).
As to `Cc1ccccc1[N+](=O)[O-]`, the outcome in [1], in experiment [2], in experiment [3], in experiment [4], in [5] and in experiment [6] was inactive. Besides, the outcome in experiment [7] is “inactive”; in [8], “inactive”; in the experiment with TIMP1, TIMP1 (gene 7076), “inactive”; in [9] it was “inactive”; in experiment [10], “inactive”; in [11], “inactive”. Moreover, the result in experiment [12], in experiment [13], in experiment [14], in [17], in experiment [15] and in experiment [16] was inactive.
As for `Sc1ccccc1`, in [17], the molecule was classed as inactive.
As for `COS(=O)(=O)OC`, the molecule was classed as inactive in [1], in experiment [2], in experiment [3], in experiment [4], in experiment [6] and in [7]. Moreover, the outcome in experiment [8] is “inactive”; with TIMP1, TIMP1 (gene 7076), “inactive”; in [9] it was “inactive”; in [10], “inactive”; in experiment [11] it was “inactive”; in experiment [12], “inactive”. The outcome in experiment [13], in experiment [14], in experiment [15] and in experiment [16] was inactive.
As for `CCSC(=O)N(CC)C1CCCCC1`, the result in experiment [1], in [2], in [3], in [4], in experiment [5] and in experiment [6] was inactive. Besides, the outcome is “inactive” in experiment [7]; “inactive” in the experiment with TIMP1, TIMP1 (gene 7076); “inactive” in experiment [9]; “inactive” in experiment [10]; “inactive” in experiment [11]; “inactive” in [12]. Besides, the call in experiment [13] and in experiment [14] was inactive.
As to `c1cc2ccc3cccc4ccc(c1)c2c34`, the molecule was called inactive in experiment [1], in [2], in experiment [3], in experiment [4], in experiment [5] and in [6]. The outcome in experiment [7] is “inactive”; in [8], “inactive”; with TIMP1, TIMP1 (gene 7076), “inactive”; in [9] it was “inactive”; in experiment [10], “inactive”; in experiment [12], “inactive”. Further, the result in experiment [13], in experiment [14], in experiment [17], in experiment [15] and in experiment [16] was inactive. In [11], the AC50 was 10.7 µM (active).
`O=C(NC(=O)c1cc(F)c(F)cc1Cl)Nc1cc(F)ccc1N1CCC(C(=O)O)CC1`: the molecule was called inactive in experiment [1], in experiment [2], in [3], in experiment [4], in experiment [5] and in experiment [6]. The outcome is “inactive” in experiment [7]; “inactive” in experiment [8]; “inactive” in the experiment with TIMP1, TIMP1 (gene 7076); “inactive” in experiment [9]; “inactive” in experiment [10]; “inactive” in experiment [11]. For the same molecule, the result in [12], in [13], in [14], in experiment [15] and in [16] was inactive.

One may read the AC50 as the concentration giving half of the maximal activity seen.

The values are drawn from PubChem BioAssay (EPA / NIEHS).
